According to PubChem BioAssay AID1259421 (Broad Institute, 2018):
Values joined by “and” are separate entries in the source; they are usually repeats but may differ in a detail not shown here. Equal values may be shown once. Hit rate of the full screen: of about 6,400 compounds, about 610 (9.5%) were called active. Cut-off read from the data, not from the text of the source: active = activity change below about -70%; inconclusive = no clear call, values can overlap the other calls; inactive = above that. The list comes from a sample in which actives are over-represented; it also holds similar structures and randomly drawn compounds. More than one record can exist for a structure, and the calls need not agree.

Test: Toxoplasma gondii ME49Luc growth in HeLa cells, luciferase, no IFN-y, primary screen (AID 1259421)
Settings: T. gondii ME49Luc in HeLa, 72 h, stronger effect = lower value, concentration not given here

SMILES	activity change, negative = inhibition
COc1ccccc1OC(=O)CNC(=O)Cc1ccc(C(=O)c2ccc(C)cc2)n1C	15.7% (inactive)
O=C1NC(=O)C2(CCOc3ccc(F)cc32)N1 (stereo not drawn)	17.5% (inactive)
CCC(C)(C)C(=O)OC1CC(C)C=C2C=CC(C)C(CCC3CC(O)CC(=O)O3)C21 (stereo not drawn)	-4.9% (inactive)
Cc1ccc(F)c(NC(=O)Nc2ccc(-c3cccc4[nH]nc(N)c34)cc2)c1	-78.3% (active)
O=C(O)c1ccc(OCCn2ccnc2)cc1	-29.3% (inactive)
CC(C)(C(=O)O)c1ccc(C(O)CCCN2CCC(C(O)(c3ccccc3)c3ccccc3)CC2)cc1 (stereo not drawn)	4.73% (inactive) and 3.69% (inactive)
COc1ccc(NC(=O)c2ccc(-c3ccc(-c4noc(C)n4)cc3C)cc2)cc1OCCN(C)C	-53.8% (inactive) and -87.8% (active)
NCC(=O)CCC(=O)OCc1ccccc1	16.4% (inactive)
CCCCNCC1COc2ccccc2O1 (stereo not drawn)	0.699% (inactive)
CCS(=O)(=O)Nc1ccc2[nH]c(O)c(C(=Nc3ccc(CN4CCCCC4)cc3)c3ccccc3)c2c1	-88% (active)
CC[C@@H](C(=O)C(C)[C@@H](O)[C@H](C)CCc1ccc(C)c(O)c1C(=O)O)C1OC(CC)(C2CC[C@](O)(CC)[C@H](C)O2)C[C@@H]1C (stereo partly drawn)	-85.8% (active)
CS(=O)c1ccc(-c2nc(-c3ccc(F)cc3)c(-c3ccncc3)[nH]2)cc1 (stereo not drawn)	-85.1% (active) and -89.6% (active)
COc1cccc(/C=N/N=C/c2cccc(OC)c2)c1	6.04% (inactive)
CN1CC[C@@H](NC(=O)Nc2ccc(C#N)cc2)C[C@@H]1c1nc2ccccc2[nH]1	7.93% (inactive)
O=c1[nH]c2ccccc2c(=O)n1CCCN1CCN(c2ccccc2)CC1	11.8% (inactive)
COc1ccc(/C=C/C(=O)c2cc(O)ccc2O)cc1	13.6% (inactive)
COc1ccc(/C=C/C(=O)c2ccc(O)cc2O)cc1	82.9% (inactive)
Nc1cc2ncnc(Nc3cccc(Br)c3)c2cc1N	4.16% (inactive)
O=c1c(O)c(-c2ccccc2)oc2cc(O)ccc12	31.5% (inactive)
O=C(Cc1ccc(-c2ccc(OCCN3CCOCC3)cc2)cn1)NCc1ccccc1	-55.5% (inactive)
c1ncc(CCCC2CCNCC2)[nH]1	2.3% (inactive)
C[C@]12CC[C@@H]3c4ccc(O)cc4CC[C@H]3[C@@H]1C[C@@H](O)[C@@H]2O	-0.302% (inactive)
COC(=O)Nc1nc2ccc(SC(C)C)cc2[nH]1	-47% (inactive) and -32.6% (inactive)
C#CC1(O)CCC2C3CCC4=Cc5oncc5CC4(C)C3CCC21C (stereo not drawn)	-93.9% (active)
CC(=O)CC(=O)O	-0.799% (inactive)
CCCS(=O)c1ccc2nc(NC(=O)OC)[nH]c2c1 (stereo not drawn)	18.9% (inactive)
CC(=O)O[C@]1(C(C)=O)CC[C@H]2[C@@H]3C=C(C)C4=CC(=O)CC[C@@H]4[C@H]3CC[C@@]21C	8.45% (inactive)

SMILES	activity change, negative = inhibition
C=C[C@@]1(C)CC(=O)[C@@]2(O)[C@](C)(O1)[C@@H](O)[C@@H](O)C1C(C)(C)CC[C@H](O)[C@@]12C (stereo partly drawn)	11.2% (inactive)
CC(C)n1c(/C=C/[C@@H](O)C[C@@H](O)CC(=O)O)c(-c2ccc(F)cc2)c2ccccc21	-79.8% (active) and 10.3% (inactive)
CCN(CC)CCOc1ccc(/C(=C(\Cl)c2ccccc2)c2ccccc2)cc1	-69.8% (inactive) and -52.9% (inactive)
CC1(COc2ccc3c(c2)ncn3-c2ccc3cccc(N4CCC(N)CC4)c3n2)COC1	-73.4% (active)
CCCCCCCC(=O)OCC(COC(=O)CCCCCCC)OC(=O)CCCCCCC	13.9% (inactive)
O=[N+]([O-])c1cc(Cl)ccc1S(=O)(=O)N1CCN(Cc2ccccc2)CC1	26.6% (inactive)
CCCC[C@H](C)C[C@H](O)/C=C/[C@H]1[C@H](O)CC(=O)[C@@H]1CCCC/C=C/C(=O)O	-0.328% (inactive)
CC(C)OC(=O)OCOP(=O)(CO[C@H](C)Cn1cnc2c(N)ncnc21)OCOC(=O)OC(C)C	-84% (active)
CS(=O)(=O)c1cccc(CNc2nc(Nc3ccc4c(c3)CCC(=O)N4)ncc2C(F)(F)F)c1	-29.4% (inactive)
Cn1cnc2c(NCc3ccccc3)nc(NCCO)nc21	10.2% (inactive)
O=C(Oc1cccc2cccnc12)c1ccccc1	9.16% (inactive) and -0.158% (inactive)
Cc1c(I)c(=O)n(-c2ccccc2)n1C	9.68% (inactive)
O=C(O)c1ccc2nc(-c3cc(Cl)cc(Cl)c3)oc2c1	84.3% (inactive)
C=C1/C(=C/C=C2\CCC[C@]3(C)[C@@H]([C@H](C)/C=C/[C@@H](C)C(C)C)CC[C@@H]23)C[C@@H](O)C[C@@H]1O	-75% (active)
O=C1Cc2cc(Cl)ccc2N1	8.1% (inactive)
C1=C(CN2CCOCC2)COc2c1cccc2OCC1CNCCO1 (stereo not drawn)	2.39% (inactive)
CCn1cc(-c2ccnc3[nH]c(-c4cccc(CN(C)C)c4)cc23)c(-c2ccc(NC(=O)N(C)C)cc2)n1	-82.3% (active)
Cc1ccc(/C(=C\CN2CCCC2)c2ccccn2)cc1	0.786% (inactive) and 2.04% (inactive)
Cc1cccc(C)c1NC(=O)c1cc(S(N)(=O)=O)c(Cl)cc1O	15.4% (inactive)
CSc1ccc2c(c1)C(N1CCN(C)CC1)Cc1ccccc1S2 (stereo not drawn)	-82.4% (active) and -87% (active) and -85.3% (active)
COc1cccc(OC)c1-c1cc(C(=O)NC2(C(=O)O)C3CC4CC(C3)CC2C4)nn1-c1ccc(C(=O)N(C)CCCN(C)C)cc1C(C)C (stereo not drawn)	-1.72% (inactive)
CC[C@H](C)n1cc(C)c2c(C(=O)NCc3c(C)cc(C)[nH]c3=O)cc(-c3ccc(N4CCNCC4)nc3)cc21	1.27% (inactive)
CC1CN(CCCn2c3ccccc3c3ccccc32)CC(C)N1 (stereo not drawn)	-30.6% (inactive)
CCOc1nc2cccc(C(=O)OC(C)OC(=O)OC3CCCCC3)c2n1Cc1ccc(-c2ccccc2-c2nn[nH]n2)cc1 (stereo not drawn)	26.2% (inactive) and -2.58% (inactive)
CCOc1ccc(Cc2cc([C@@H]3O[C@H](CO)[C@@H](O)[C@H](O)[C@H]3O)ccc2Cl)cc1	4.88% (inactive) and 10.3% (inactive)
COc1ccc([C@H]2COc3c(ccc(O)c3OC)C2)c(OC)c1O	8.53% (inactive)
